Bioassay records: PubChem BioAssay, The Scripps Research Institute Molecular Screening Center
Only some compounds are listed: those with a hit (about 1.1% of all), similar ones and a draw of the others.
MOR-DOR ag-1 – agonists of OPRM1-OPRD1 heterodimerization, primary screen, cell-based, luminescence. cells. Mu-type opioid receptor (Homo sapiens) + Delta-type opioid receptor (Homo sapiens), …. 340,000 tested, 0.3% active. activation, % at 9.3 µM
Target sequence (P35372 whole entry, looked up): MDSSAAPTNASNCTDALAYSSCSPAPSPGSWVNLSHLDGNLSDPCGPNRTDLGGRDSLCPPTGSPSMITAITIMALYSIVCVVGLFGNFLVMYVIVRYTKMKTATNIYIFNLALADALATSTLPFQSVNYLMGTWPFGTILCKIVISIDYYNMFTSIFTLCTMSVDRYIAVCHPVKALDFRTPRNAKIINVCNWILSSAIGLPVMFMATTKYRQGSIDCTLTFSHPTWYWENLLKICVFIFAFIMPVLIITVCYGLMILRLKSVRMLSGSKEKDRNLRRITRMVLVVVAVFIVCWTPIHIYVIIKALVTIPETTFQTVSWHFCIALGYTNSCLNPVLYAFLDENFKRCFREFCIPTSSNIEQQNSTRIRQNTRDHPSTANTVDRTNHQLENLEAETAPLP
Target sequence (P41143 whole entry, looked up): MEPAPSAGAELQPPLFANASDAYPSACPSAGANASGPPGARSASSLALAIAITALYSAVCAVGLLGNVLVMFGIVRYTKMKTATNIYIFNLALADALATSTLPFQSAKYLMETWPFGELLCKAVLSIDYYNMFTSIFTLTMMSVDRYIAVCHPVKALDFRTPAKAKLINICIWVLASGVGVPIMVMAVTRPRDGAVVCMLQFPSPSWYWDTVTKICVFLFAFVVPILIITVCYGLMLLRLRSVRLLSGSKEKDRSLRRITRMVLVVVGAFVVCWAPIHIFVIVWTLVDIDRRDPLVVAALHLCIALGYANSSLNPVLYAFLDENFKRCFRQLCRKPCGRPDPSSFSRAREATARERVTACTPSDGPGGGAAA
HTR5A inv ctr – HTR5A inverse agonists in luminescence cell assay, primary screen, counter-screen for OPRM1-OPRD1 heterodimer inverse agonist project, full-deck HTS. inhibition, % at 9.3 µM. 340,000 tested, 0.083% active. 5-hydroxytryptamine receptor 5A (Homo sapiens), P47898. HTR5A cell line, inverse agonism; in the data active = inhibition mostly above about 23%, no sharp cut-off; inactive = mostly below about 18%
HTR5A ag ctr – HTR5A agonists in luminescence cell assay, primary screen, counter-screen for OPRM1-OPRD1 heterodimer agonist project, full-deck HTS; 5-hydroxytryptamine receptor 5A (Homo sapiens), P47898; cell-based; activation, % at 9.3 µM; 340,000 tested, 0.61% active; AID 504692, 2011; in the data active = activation mostly above about 9.5%, no sharp cut-off; inactive = mostly below about 7.6%
MOR-DOR inv ag – inverse agonists of MOR-DOR heterodimerization, primary screen, cell-based, luminescence; AID 504357, 2011; Mu-type opioid receptor (Homo sapiens) + Delta-type opioid receptor (Homo sapiens), …; cell-based MOR-DOR heterodimer luminescence, inverse agonism; 340,000 tested, 0.21% active; inhibition, % at 9.3 µM; in the data active = inhibition above about 22%, passing the limit was not always enough
MOR-DOR ag-2 – OPRM1-OPRD1 heterodimerization promoters, counter-screen for HTR5A agonist project, cell-based, luminescence. U2OS counter-screen cells, complementation luminescence, 3 h. 800 tested, 13% active. activation, % at 9.3 µM. AID 504913, 2011. shares compounds with HTR5A ag ctr
HTR5A ag confirm – HTR5A agonists, retest of hits, confirmation, cell-based, luminescence; shares compounds with HTR5A ag ctr; activation, % at 9.3 µM; HTR5A agonist cell assay; 800 tested, 17% active; in the data active = activation above about 17%
Of the large screens only hits and unclear results are named; the others gave an inactive call (follow-up assays come after a bar, where shown); ! = a repeat was not active. Rule as the data show it, unless noted: active = activation above about 18%; inactive = the rest.

COc1cc(CCNc2ccc3nnc(-c4ccccc4)n3n2)cc(OC)c1OC	HTR5A ag ctr 17 | MOR-DOR ag-2 inactive | HTR5A ag confirm inactive
O=C(OCCC12CC3CC(CC(C3)C1)C2)c1ccc(NCc2cc(O)ccc2O)cc1	HTR5A ag ctr 15.2 | MOR-DOR ag-2 inactive | HTR5A ag confirm inactive
Cc1cc(C)c(S(=O)(=O)NCCc2cc3ccc(C)c(C)c3[nH]c2=O)c(C)c1	HTR5A ag ctr 17 | MOR-DOR ag-2 inactive | HTR5A ag confirm inactive
O=C(COC(=O)c1ccc[n+]([O-])c1)Nc1ccc(Cl)cc1[N+](=O)[O-]	none
Cc1ccc(S(=O)(=O)N2CCN(C(=O)COC(=O)c3ccc(Cl)c(S(N)(=O)=O)c3)CC2)c(C)c1	none
O=C(NNc1ccccc1)NC(Cc1ccccc1)C(=O)O (configuration not stated)	none
CC(C)(C)NC(=O)NC(=O)COC(=O)CNC(=O)c1cccc(F)c1	HTR5A ag ctr 14.7 | MOR-DOR ag-2 56.1 | HTR5A ag confirm 25.6
COc1cc(CN2CCN(Cc3ccc([N+](=O)[O-])cc3)CC2)c([N+](=O)[O-])cc1OC	HTR5A ag ctr 15 | MOR-DOR ag-2 inactive | HTR5A ag confirm inactive
CC(C)(C)OC(=O)N[C@H]1C=C[C@@H](OC(=O)CC(=O)OCC(F)(F)F)C1	none
COCCCNc1nc(N)c([N+](=O)[O-])c(NCC2CCCO2)n1 (configuration not stated)	HTR5A ag ctr 15 | MOR-DOR ag-2 inactive | HTR5A ag confirm inactive
Cc1cccc(C)c1NC(=O)CN(C)C(=O)C1CC1C (configuration not stated)	none
CC(C)=C1SC(N2CCN(c3cccc(Cl)c3)CC2)=NC1=O	HTR5A ag ctr 14 | MOR-DOR ag-2 35 | HTR5A ag confirm inactive
Cc1cc(OC(=O)c2ccccc2Cl)cc(=O)n1C	HTR5A ag ctr 16 | MOR-DOR ag-2 123 | HTR5A ag confirm inactive
Cn1c(=O)n(C)c2cc(C(=O)O)ccc21	none
COC(=O)C1=C(C)N(c2cc(Cl)cc(Cl)c2)C(=O)C1	HTR5A ag ctr 15 | MOR-DOR ag-2 inactive | HTR5A ag confirm inactive
CC(C)Oc1ccc(C2CNC(=O)C2)cc1 (configuration not stated)	HTR5A ag ctr 23.1 | MOR-DOR ag-2 inactive | HTR5A ag confirm 64.6
COc1ccc(NC(=O)c2cc(-c3ccncc3)nc3ccc(Br)cc23)cc1OC	none
O=C(CNS(=O)(=O)c1ccccc1)OCc1cccc([N+](=O)[O-])c1	none
Cn1c(NC(=O)Cc2cccs2)cc(=O)n(C)c1=O	HTR5A ag ctr 19 | MOR-DOR ag-2 inactive | HTR5A ag confirm inactive
CN(C)c1cccc(NC(=O)Cc2ccc(F)cc2)c1	HTR5A ag ctr 18 | MOR-DOR ag-2 inactive | HTR5A ag confirm inactive
C[C@H]1CN([C@@H](C)CO)C(=O)c2cccc(NC(=O)Nc3ccc(C(F)(F)F)cc3)c2O[C@@H]1CN(C)S(=O)(=O)c1ccc(Cl)cc1	none
COc1ccccc1N1CCN(C(=O)c2ccc(Cn3c(=O)[nH]c4ccsc4c3=O)cc2)CC1	HTR5A ag ctr 16 | MOR-DOR ag-2 inactive | HTR5A ag confirm inactive
Cc1ccc2c(c1)Oc1ccc(NC(=O)CCl)cc1C(=O)N2	HTR5A ag ctr 15 | MOR-DOR ag-2 inactive | HTR5A ag confirm inactive
CCN1C=C(C(C)=O)C(=O)CC1	none
CCCCc1cc(=O)oc2cc(OCC(=O)NC3CCN(Cc4ccccc4)CC3)ccc12	HTR5A ag ctr 15 | MOR-DOR ag-2 inactive | HTR5A ag confirm inactive
O=C(NCCn1cccn1)C1CCC(=O)N(CC2CCCCC2)C1 (configuration not stated)	HTR5A ag ctr 25 | MOR-DOR ag-2 inactive | HTR5A ag confirm inactive
Cc1ccc2c(c1)C(=C(C#N)C#N)CCN2	none
COc1ccccc1C(CNC(=O)c1cccc(S(=O)(=O)Nc2ccc(F)cc2)c1)N1CCCC1 (configuration not stated)	HTR5A ag ctr 65 | MOR-DOR ag-2 inactive | HTR5A ag confirm inactive
CC1=Nc2cc(C(=O)NCCN3CCOCC3)ccc2Sc2c(C)ccc(C)c21	none
CC(C)(C)NC(=O)CSCc1c(Cl)cccc1Cl	none
Cc1ccc(S(=O)(=O)c2nc(S(C)(=O)=O)sc2N2CCOCC2)cc1	none
Cc1nnsc1C(=O)NNc1ccc(C(C)C)cc1	none
CCCCN(C)C(=O)c1cc2cc3ccc(OC)cc3nc2s1	HTR5A ag ctr 20.9 | MOR-DOR ag-2 inactive | HTR5A ag confirm inactive
Cc1cc(C)c2c(c1)SC1=NC(c3ccccc3)(C(F)(F)F)NC(=O)N12 (configuration not stated)	HTR5A ag ctr 16.2 | MOR-DOR ag-2 inactive | HTR5A ag confirm inactive
O=S(=O)(c1cnc(Cl)c(Cl)c1)N1CCc2ccccc21	HTR5A ag ctr 16 | MOR-DOR ag-2 121 | HTR5A ag confirm inactive
O=C(OCC12CC3CC(CC(C3)C1)C2)c1ccc(NCc2cc(O)ccc2O)cc1	HTR5A ag ctr 17.4 | MOR-DOR ag-2 44.4 | HTR5A ag confirm inactive
Cn1c(SCC(=O)NCC2CCCO2)nc2c([nH]c3ccccc32)c1=O (configuration not stated)	HTR5A ag ctr 22 | MOR-DOR ag-2 inactive | HTR5A ag confirm inactive
COc1cccc(-c2sc3ccccc3c2-c2ccc(OCCN3CCCC3)cc2)c1	HTR5A ag ctr 16 | MOR-DOR ag-2 inactive | HTR5A ag confirm 19
COc1ccc(C(CNc2ccc(C(F)(F)F)cn2)N(C)C)cc1OC (configuration not stated)	HTR5A ag ctr 19 | MOR-DOR ag-2 inactive | HTR5A ag confirm inactive
CC1Cc2ccccc2N1C(=O)Cn1nc(C(=O)O)c2ccccc2c1=O (configuration not stated)	HTR5A ag ctr 63 | MOR-DOR ag-2 inactive | HTR5A ag confirm inactive
CC1CCc2sc(C(=O)NNS(=O)(=O)c3ccc(F)c(F)c3F)cc2C1 (configuration not stated)	none
CC(C)(C)c1ccc(C(=O)Nc2nnc(Cc3c[nH]c4ccccc34)s2)cc1	HTR5A ag ctr 21 | MOR-DOR ag-2 inactive | HTR5A ag confirm inactive
CC(=O)N1CCc2c(sc(NC(=O)C3COc4ccccc4O3)c2C(N)=O)C1 (configuration not stated)	HTR5A ag ctr 38 | MOR-DOR ag-2 inactive | HTR5A ag confirm 49
CCC1Nc2ncnc(N3CCCCC3)c2N(Cc2ccc(Cl)cc2)C1=O (configuration not stated)	none
Cn1c(N/N=C2\CCCc3ccccc32)nc2c1c(=O)n(Cc1ccc(F)cc1)c(=O)n2C	HTR5A ag ctr 15 | MOR-DOR ag-2 inactive | HTR5A ag confirm inactive
Cc1cc(=O)c(C(=O)O)nn1-c1ccccc1C(F)(F)F	HTR5A ag ctr 15 | MOR-DOR ag-2 inactive | HTR5A ag confirm inactive
